Source: the OligoGym collection

Biological target: DPP9
Assay: pooled miR-30 sensor sort-seq; sequence = guide strand
Conditions: shRNA

Compared with TTAATGTGTCTACTTCTTCCAC, TTTGAAGGAGTTATTCACCAGC is higher in sensor-assay potency score (higher = more potent): -0.494 for the first, -0.354 for the second.

First: TCGCTGTGGAAGTCGTAGGAGG
Second: TTATTCACCAGCTGCACCTGGG
The sensor-assay potency score (higher = more potent) of the first is lower: -1.41 for the first, -0.396 for the second.

Going from TAGCTGACCACGTAGAGGTGGT to ATGAACATTGATCCAGACGTTG, the sensor-assay potency score (higher = more potent) falls from -0.544 to -1.33.

First: TCTTCCTTTCTTCTAGCGCAGG
Second: ATGTCATGAACATTGATCCAGA
The sensor-assay potency score (higher = more potent) of the first is lower: -1.35 for the first, -1.2 for the second.

Going from TTATAAAAGAATAAGAATCGAC to AATACTGTGTCTCTCGTTGGGG, the sensor-assay potency score (higher = more potent) rises from -0.653 to 0.209.

Going from TAATGTGTCTACTTCTTCCACG to TAGAGGAGGGAGTTCTCTCGGC, the sensor-assay potency score (higher = more potent) falls from 0.224 to -0.587.

Biological target: DPPA5
Assay: as above
Conditions: shRNA

Going from AGGGATTCGAGATCCGTCCGGG to TCTTCGGGAACTTTCACCCACG, the sensor-assay potency score (higher = more potent) rises from -0.916 to -0.874.

Going from TTTCAGGTCTTCGGGAACTTTC to TTGAGCATCCCTCGCTCCTGGC, the sensor-assay potency score (higher = more potent) rises from -1.57 to -0.972.

Going from ATGGACTGGAGCATCCACTTGG to TTCGAGATCCGTCCGGGCCGAA, the sensor-assay potency score (higher = more potent) falls from -0.436 to -1.6.

Compared with TAAACCACGACCTCGGTGAGGT, TTTGAGCATCCCTCGCTCCTGG is lower in sensor-assay potency score (higher = more potent): -0.536 for the first, -0.61 for the second.

Going from TGTAAGGGATTCGAGATCCGTC to TGGAGCATCCACTTGGTCCGGA, the sensor-assay potency score (higher = more potent) falls from -0.0102 to -0.524.

Work on TTCGGGAACTTTCACCCACGGC yielded a sensor-assay potency score (higher = more potent) of -1.56.
